Consider 52 molecules from PubChem BioAssay (NCATS).

Assay [1] concerns the target Luciferin 4-monooxygenase (Photinus pyralis) (UniProt P08659). Nature of the assay: Biochemical firefly luciferase enzyme assay for NPC (AID 624030). Further: nearly all actives have a fitted effect of over 70% in size. Put shortly:
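Purified P. pyralis luciferase at 10 nM in 50 mM Tris Acetate (final), luminescence read within 5 minutes of enzyme addition to compounds. Activity normalised to PTC124 versus DMSO; concentration-response curves classed by r2, magnitude and activity.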

Assay [2] addresses Voltage-gated inwardly rectifying potassium channel KCNH2 (Homo sapiens) (UniProt Q12809). Nature of the assay: qHTS Assay for Small Molecule Inhibitors of the Human hERG Channel Activity (AID 588834).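 Further: lower thallium flux fluorescence means stronger hERG block; nearly all actives have a fitted effect of over 50% in size.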 Put shortly: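 Concentration-response qHTS measuring drop in thallium-sensitive dye signal. U2OS cells carrying BacMam hERG; compound exposure ~10 min, then stimulation buffer and 2 min read at 1 sec intervals.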

A short description of assay [3]: S16 Schwann cell PMP22 intronic element firefly luciferase assay (AID 624032). Further: nearly all actives have a fitted effect of over 30% in size. Put shortly:
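Rat S16 Schwann cells stably carrying firefly luciferase driven by a PMP22 intronic element, in 10% FBS, treated 24 h at 37 C. ONE-Glo luminescence normalized to PTC124 control and DMSO (0%); curves classed by r2, magnitude and activity.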

Assay [4] is described as follows: S16 Schwann cell viability assay (CellTiter-Glo assay) (AID 624031). Further: nearly all actives have a fitted effect of over 70% in size. The procedure, abridged:
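Native S16 rat Schwann cells in DMEM/10% FBS without phenol red were incubated overnight, then exposed to compounds for 24 h at 37 °C/5% CO2. Viability was read as ATP luminescence (CellTiter-Glo), normalized to no-cell wells and DMSO (0%).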

Records with an inconclusive call do not appear. Active and inactive are the calls of the source. The call rests on the fitted dose curve; in most records, active means well fitted curve in the direction sought with a large enough effect; inconclusive means small, poorly fitted or top-dose-only effect, or another doubt; inactive means no such curve, though single readings can be large; an effect the other way counts as inactive or inconclusive.
Potency means the concentration at half of the fitted maximal effect.

Sequence of Luciferin 4-monooxygenase (Photinus pyralis) (P08659 whole entry, looked up): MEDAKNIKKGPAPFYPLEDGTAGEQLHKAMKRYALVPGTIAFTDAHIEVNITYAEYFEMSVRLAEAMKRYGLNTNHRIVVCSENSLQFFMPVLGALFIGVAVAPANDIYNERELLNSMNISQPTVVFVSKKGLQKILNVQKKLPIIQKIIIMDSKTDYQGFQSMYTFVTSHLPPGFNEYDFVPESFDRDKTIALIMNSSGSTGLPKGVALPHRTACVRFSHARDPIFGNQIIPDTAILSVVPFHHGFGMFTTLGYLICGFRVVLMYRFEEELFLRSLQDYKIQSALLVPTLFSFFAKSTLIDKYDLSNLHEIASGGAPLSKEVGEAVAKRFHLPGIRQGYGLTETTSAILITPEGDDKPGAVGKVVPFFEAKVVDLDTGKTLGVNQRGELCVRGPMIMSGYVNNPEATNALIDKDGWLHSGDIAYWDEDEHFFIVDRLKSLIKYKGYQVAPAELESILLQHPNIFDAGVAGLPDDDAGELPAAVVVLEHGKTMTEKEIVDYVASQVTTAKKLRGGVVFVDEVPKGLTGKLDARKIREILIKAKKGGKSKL
Sequence of Voltage-gated inwardly rectifying potassium channel KCNH2 (Homo sapiens) (Q12809 whole entry, looked up): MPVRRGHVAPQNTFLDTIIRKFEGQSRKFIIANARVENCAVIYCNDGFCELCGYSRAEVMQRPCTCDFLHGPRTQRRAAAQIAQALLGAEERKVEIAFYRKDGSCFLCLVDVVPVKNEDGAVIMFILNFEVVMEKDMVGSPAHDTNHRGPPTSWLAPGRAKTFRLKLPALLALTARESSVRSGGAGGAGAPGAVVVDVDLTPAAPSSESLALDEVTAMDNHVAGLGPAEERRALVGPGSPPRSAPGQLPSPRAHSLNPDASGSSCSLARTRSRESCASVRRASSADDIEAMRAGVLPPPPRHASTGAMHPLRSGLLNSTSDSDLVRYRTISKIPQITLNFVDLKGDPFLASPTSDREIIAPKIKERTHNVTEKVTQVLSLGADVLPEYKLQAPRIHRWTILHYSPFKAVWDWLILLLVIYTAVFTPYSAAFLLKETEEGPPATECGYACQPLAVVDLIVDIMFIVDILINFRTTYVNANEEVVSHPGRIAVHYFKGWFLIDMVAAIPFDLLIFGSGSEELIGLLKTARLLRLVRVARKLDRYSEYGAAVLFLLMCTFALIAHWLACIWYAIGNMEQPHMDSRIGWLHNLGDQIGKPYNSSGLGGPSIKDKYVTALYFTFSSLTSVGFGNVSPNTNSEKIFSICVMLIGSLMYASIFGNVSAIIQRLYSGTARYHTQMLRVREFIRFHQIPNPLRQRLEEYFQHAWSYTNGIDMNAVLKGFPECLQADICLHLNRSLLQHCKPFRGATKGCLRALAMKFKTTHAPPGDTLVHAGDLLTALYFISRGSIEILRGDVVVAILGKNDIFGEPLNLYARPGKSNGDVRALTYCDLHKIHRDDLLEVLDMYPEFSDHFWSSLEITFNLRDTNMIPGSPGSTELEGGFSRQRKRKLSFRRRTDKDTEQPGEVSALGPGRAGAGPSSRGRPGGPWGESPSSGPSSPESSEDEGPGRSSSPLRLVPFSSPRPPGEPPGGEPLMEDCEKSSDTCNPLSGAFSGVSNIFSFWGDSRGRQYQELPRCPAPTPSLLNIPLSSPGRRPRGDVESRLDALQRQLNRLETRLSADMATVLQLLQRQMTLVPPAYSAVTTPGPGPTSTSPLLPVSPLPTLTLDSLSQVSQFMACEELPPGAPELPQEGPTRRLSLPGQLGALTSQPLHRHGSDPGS

For the molecule `Cc1ccc(Nc2nccc(N(C)c3ccc4c(C)n(C)nc4c3)n2)cc1S(N)(=O)=O`, in assay [1], the Potency result is “inactive”.
With `CN(c1nccc(=O)[nH]1)C1CCN(c2nc3ccccc3n2Cc2ccc(F)cc2)CC1`, the Potency in assay [2] was 1.78 µM (active). The Potency result in assay [1] and in assay [3] was “inactive” throughout.
With `COC1=C(OC)C(=O)C(CCCCCCCCCCO)=C(C)C1=O`, the Potency entry in assay [1] is “inactive”.
As for `Cc1ncc([N+](=O)[O-])n1CC(C)O` (stereo unspecified), the Potency entry in assay [2], in assay [1], in assay [4] and in assay [3] was “inactive” in each case.
In the case of `COCCCOc1ccnc(CS(=O)c2nc3ccccc3[nH]2)c1C` (stereo unspecified), the Potency entry in assay [2] and in assay [4] was “inactive” in each case.
`CCCCCCCCCCCCCCCCCCCCCCO`: the Potency entry in assay [2], in assay [1], in assay [4] and in assay [3] was “inactive” each time.
Regarding `COC(=O)N[C@H](C(=O)N[C@@H](Cc1ccccc1)[C@@H](O)CN(Cc1ccc(-c2ccccn2)cc1)NC(=O)[C@@H](NC(=O)OC)C(C)(C)C)C(C)(C)C`, in assay [1], the Potency result is “inactive”.
On to `CCC(C)(Oc1ccc(C2(c3ccc(OC(C)(CC)C(=O)O)cc3)CCCCC2)cc1)C(=O)O` (stereo unspecified), for which the Potency entry in assay [2] and in assay [4] was “inactive” each time.
As to `Cc1cccc(C)c1OCC(=O)N[C@@H](Cc1ccccc1)[C@@H](O)C[C@H](Cc1ccccc1)NC(=O)[C@H](C(C)C)N1CCCNC1=O`, the Potency entry in assay [1] was “inactive”.
Still for that read-out and setting: the result for `CC(C)Oc1ccc2c(=O)c(-c3ccccc3)coc2c1` reads 2.03 µM (active); that for `CC(C)[N+]1(C)[C@@H]2CC[C@H]1CC(OC(=O)C(CO)c1ccccc1)C2` (stereo partly specified), “inactive”.
On to `CCCCN(CCCC)CCC(O)c1cc2c(Cl)cc(Cl)cc2c2cc(C(F)(F)F)ccc12` (stereo unspecified), for which the Potency entry in assay [1] and in assay [4] was “inactive” in each case.
Take `c1cnc2cc3c(cc2n1)C1CNCC3C1`: in assay [1], the Potency result was “inactive”.
On the same count and under the same terms, the result for `COc1cc(C(C)=O)ccc1OCCCN1CCC(c2noc3cc(F)ccc23)CC1` reads “inactive”; that for `COc1cc(Nc2c(C#N)cnc3cc(OCCCN4CCN(C)CC4)c(OC)cc23)c(Cl)cc1Cl`, “inactive”.
For `C=C(c1ccc(C(=O)O)cc1)c1cc2c(cc1C)C(C)(C)CCC2(C)C`, the Potency result in assay [2] and in assay [4] was “inactive” in each case.
`NC(=O)Cc1cccc(C(=O)c2ccccc2)c1N`: in assay [1], the Potency entry is “inactive”.
Take `Nc1cc(C(Cl)=C(Cl)Cl)c(S(N)(=O)=O)cc1S(N)(=O)=O`: the Potency entry in assay [2], in assay [1], in assay [4] and in assay [3] was “inactive” each time.
Consider `CC1=C(C(=O)O)N2C(=O)[C@@H](NC(=O)[C@H](N)C3=CCC=CC3)[C@H]2SC1`, for which, in assay [1], the Potency entry was “inactive”.
For `Cc1cc(=O)c2c(O)c3c(O)cc(=O)c4c3c3c(cc(O)c1c23)C(C)(C)C=4O`, the Potency in assay [2] is 3.98 µM (active). The Potency entry in assay [1] and in assay [3] was “inactive” in each case.
For the molecule `O=P(O)(O)C(O)(Cn1ccnc1)P(=O)(O)O`, the Potency entry in assay [2], in assay [1], in assay [4] and in assay [3] was “inactive” in each case.
For the molecule `CC(C)c1nc(CN(C)C(=O)N[C@H](C(=O)N[C@@H](Cc2ccccc2)C[C@H](O)[C@H](Cc2ccccc2)NC(=O)OCc2cncs2)C(C)C)cs1`, in assay [1], the Potency entry was “inactive”.
On to `Cc1nc(-c2ccc(OCC(C)C)c(C#N)c2)sc1C(=O)O`, for which the Potency in assay [1] is 0.0361 µM (active).
Same read-out and setting: the entry for `Cc1nccn1CC1CCc2c(c3ccccc3n2C)C1=O` (stereo unspecified) is “inactive”; for `Cc1nc(Nc2ncc(C(=O)Nc3c(C)cccc3Cl)s2)cc(N2CCN(CCO)CC2)n1` it is “inactive”.
Turning to `O=C1CCc2ccc(OCCCCN3CCN(c4cccc(Cl)c4Cl)CC3)cc2N1`, the Potency result in assay [1] is “inactive”. Further, the values for the Potency in assay [4] and in assay [3] were 32.2 µM (active) and 22.8 µM (active), respectively.
The corresponding values for `O=C(NC(Cc1cc(=O)[nH]c2ccccc12)C(=O)O)c1ccc(Cl)cc1` (stereo unspecified) are “inactive”, “inactive” and “inactive”.
The corresponding values for `N=C(N=C(N)N)N1CCOCC1` are “inactive”, “inactive” and “inactive”.
With `CC1=C(C)C(=O)C(C(CCCCCC(=O)O)c2ccccc2)=C(C)C1=O` (stereo unspecified), the Potency entry in assay [1], in assay [4] and in assay [3] was “inactive” throughout.
`CCCCCCCCOc1ccccc1C(=O)Nc1ccc(C(=O)OCC[N+](C)(CC)CC)cc1`: the Potency entry in assay [1], in assay [4] and in assay [3] was “inactive” in each case.
Turning to `Cc1nc2n(c(=O)c1CCN1CCC(c3noc4cc(F)ccc34)CC1)CCCC2`, the Potency entry in assay [1] and in assay [4] was “inactive” in each case.
With `O=C(NCC1CCCCN1)c1cc(OCC(F)(F)F)ccc1OCC(F)(F)F` (stereo unspecified), the Potency result in assay [1] and in assay [3] was “inactive” each time.
Take `O=C(O)CCNC(=O)c1ccc(N=Nc2ccc(O)c(C(=O)O)c2)cc1`: the Potency entry in assay [4] and in assay [3] was “inactive” each time.
`CC(C)(S)[C@@H](N)C(=O)O`: the Potency entry in assay [1], in assay [4] and in assay [3] was “inactive” in each case.
With `CCC1=C(C)CN(C(=O)NCCc2ccc(S(=O)(=O)NC(=O)NC3CCC(C)CC3)cc2)C1=O` (stereo unspecified), the Potency entry in assay [1] and in assay [4] was “inactive” each time. In assay [3], the Potency was 32.2 µM (active).
For `Cc1c(OCC(F)(F)F)ccnc1CS(=O)c1nc2ccccc2[nH]1` (stereo unspecified), the Potency result in assay [1] and in assay [4] was “inactive” throughout.
Take `CC1(C)CCC(C)(C)c2cc(NC(=O)c3ccc(C(=O)O)cc3)ccc21`: the Potency result in assay [4] was “inactive”. Moreover, the Potency in assay [3] was 0.114 µM (active).
As to `Nc1ccn([C@@H]2O[C@H](CO)[C@@H](O)C2O)c(=O)n1` (stereo partly specified), the Potency entry in assay [1] and in assay [4] was “inactive” each time.
For `C[Se]CCC(N)C(=O)O` (stereo unspecified), the Potency entry in assay [1], in assay [4] and in assay [3] was “inactive” in each case.
Regarding `C=CCc1cc(OC)c(O)c(C(=O)NCCO)c1`, the Potency result in assay [1], in assay [4] and in assay [3] was “inactive” in each case.
Take `Cc1ccc(NC(=O)c2ccc(CN3CCN(C)CC3)cc2)cc1Nc1nccc(-c2cccnc2)n1`: the Potency in assay [1] was 12.8 µM (active). Moreover, the Potency result in assay [3] is “inactive”.
Turning to `CCCOc1ccc2nc(NC(=O)OC)[nH]c2c1`, the Potency entry in assay [1], in assay [4] and in assay [3] was “inactive” in each case.
Consider `CCOC(=O)c1c(C)n(C)c2ccc(O)cc12`, for which the Potency entry in assay [1], in assay [4] and in assay [3] was “inactive” each time.
For `CC(C)[C@H](N)C(=O)OCCOCn1cnc2c(=O)[nH]c(N)nc21`, the Potency entry in assay [1], in assay [4] and in assay [3] was “inactive” in each case.
For the molecule `COc1ccc2cc([C@H](C)C(=O)O)ccc2c1`, the Potency entry in assay [1], in assay [4] and in assay [3] was “inactive” throughout.
Turning to `O=C(CS(=O)Cc1ccco1)NCC=CCOc1cc(CN2CCCCC2)ccn1` (stereo unspecified), the Potency result in assay [1], in assay [4] and in assay [3] was “inactive” in each case.
On to `Oc1ccc(OCc2ccccc2)cc1`, for which the Potency result in assay [4] and in assay [3] was “inactive” throughout.
With `Nc1cccc2c1CN(C1CCC(=O)NC1=O)C2=O` (stereo unspecified), the Potency entry in assay [1], in assay [4] and in assay [3] was “inactive” in each case.
`CC(=O)Nc1ccc(O)cc1`: the Potency result in assay [1] and in assay [4] was “inactive” each time.
As for `CC(C)c1ccc2oc3nc(N)c(C(=O)O)cc3c(=O)c2c1`, in assay [1], the Potency is 0.405 µM (active). In addition, the Potency result in assay [4] is “inactive”.
Consider `O=C(O)c1cn(-c2ccc(F)cc2)c2cc(N3CCNCC3)c(F)cc2c1=O`, for which the Potency entry in assay [1], in assay [4] and in assay [3] was “inactive” in each case.
Regarding `CN(C)CCc1c[nH]c2ccc(Cn3cncn3)cc12`, the Potency entry in assay [1], in assay [4] and in assay [3] was “inactive” in each case.
